# Screening results as filed in PubChem.
# In the library only some 3.5% were active in any assay of this set; here they are far more common.
# Bead autofluor: counter-screen for toxin protease inhibitors: compound fluorescence. compound autofluorescence counterscreen, microsphere flow cytometry; active compounds read high. fluorescence intensity (concentration not given with the values). 3.1% of 360,000 active. AID 624483; in the data active means fluorescence intensity above about 16000; inconclusive means no clear call, values can overlap the other calls
# BoNT-A LC inh2: BoNT A light chain protease inhibition; multiplex microsphere protease substrate cleavage, flow cytometry; inhibition, % at 10 µM; 0.17% of 360,000 active; AID 588499; further: plate controls were buffer without enzyme for full effect and enzyme alone for no effect
# BoNT F protease: BoNT F light chain protease inhibition; inhibition, % at 10 µM; Multiplex microsphere protease cleavage assay, flow cytometry; 0.22% of 360,000 active; in the data active means inhibition above about 35%, passing the limit was not always enough; inconclusive means no clear call, values can overlap the other calls; further: plate controls were buffer without enzyme for full effect and enzyme alone for no effect
# BH1578 lux ind: quorum light induction in luxS cqsA deficient V. cholerae | 0.16% of 350,000 active | V. cholerae BH1578 lux reporter, luminescence, 6 h | activation, % at 18.7 µM; in the data active means activation mostly above about 9.7%, no sharp cut-off; inconclusive means no clear call, values can overlap the other calls; inactive means mostly below about 3.7%
# Anthrax LF inh2: inhibitors of Bacillus anthracis lethal factor protease; P15917; multiplex microsphere protease cleavage assay, LF; 0.12% of 360,000 active; inhibition, % at 10 µM; further: plate controls were buffer without enzyme for full effect and enzyme alone for no effect
# Target sequence (P15917 whole entry, looked up): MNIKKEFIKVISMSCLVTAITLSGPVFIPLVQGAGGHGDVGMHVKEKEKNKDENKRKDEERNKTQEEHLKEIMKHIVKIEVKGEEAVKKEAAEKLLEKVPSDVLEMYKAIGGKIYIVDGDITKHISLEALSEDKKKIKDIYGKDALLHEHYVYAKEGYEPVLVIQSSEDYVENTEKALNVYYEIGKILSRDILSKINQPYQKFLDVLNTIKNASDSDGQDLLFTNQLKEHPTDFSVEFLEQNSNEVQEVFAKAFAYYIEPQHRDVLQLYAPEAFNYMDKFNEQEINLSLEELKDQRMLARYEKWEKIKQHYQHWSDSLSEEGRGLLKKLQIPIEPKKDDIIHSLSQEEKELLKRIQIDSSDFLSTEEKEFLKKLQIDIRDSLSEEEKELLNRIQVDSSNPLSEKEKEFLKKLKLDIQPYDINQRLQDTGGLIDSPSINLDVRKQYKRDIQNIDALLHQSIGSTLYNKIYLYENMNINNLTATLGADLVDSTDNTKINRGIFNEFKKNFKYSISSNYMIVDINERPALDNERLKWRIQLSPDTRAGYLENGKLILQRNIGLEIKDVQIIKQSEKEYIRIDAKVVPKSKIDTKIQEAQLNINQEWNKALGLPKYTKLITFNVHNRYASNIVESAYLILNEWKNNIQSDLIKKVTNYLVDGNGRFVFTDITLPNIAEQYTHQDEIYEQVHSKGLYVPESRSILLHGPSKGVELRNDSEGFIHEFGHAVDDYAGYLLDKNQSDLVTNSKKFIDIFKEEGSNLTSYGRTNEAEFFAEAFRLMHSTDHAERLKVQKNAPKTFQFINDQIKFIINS
# * hit, by the source's call; i = inactive; ? = inconclusive; . = not tested or not shown. Unless noted, no stated cut-off is given here; in the data, active means inhibition above about 30%; inconclusive means no clear call, values can overlap the other calls; inactive means below that.
SMILES,Bead autofluor,BoNT-A LC inh2,BoNT F protease,BH1578 lux ind,Anthrax LF inh2
O=C1CCc2cc(S(=O)(=O)NC3CCCCC3)cc3c2N1CC3,5909,-1.8,5.0,-0.7,3.4
C(=C\CSc1ncn[nH]1)/CSc1ncn[nH]1,20380*,4.2,8.1,i,-1.3
N#Cc1c(SCC(N)=O)nsc1SCc1ccccc1Cl,2156,-0.1,-2.6,i,0.4
CC1(C)CC(=O)C(C=NCCCn2ccnc2)=C(O)C1,21981*,1.2,2.0,-3.8,-1.4
Cc1ccc(/C=C2/NC(=O)N(Cc3ccccc3)C2=O)o1,2566,2.0,-4.0,3.1,-0.9
COc1cc(C(=O)NCCC(=O)NCCCN2CCCCC2C)cc(OC)c1OC (stereo not drawn),24313*,-2.0,-4.3,2.7,-4.4
Cc1ccc2cccc(OC(=O)N3CCCC3)c2n1,22325*,-8.9,-9.5,i,1.7
CCOC(=O)c1c(C)[nH]c(C)c1C(=O)COC(=O)[C@@H](NC(=O)c1ccccc1OCC)C(C)C,23944*,-2.3,-3.3,-0.2,-3.7
CCOC(=O)N1CCN(C(=O)c2cnn3c(C)c(Cc4ccc(C)cc4)c(C)nc23)CC1,23293*,?,1.3,-0.9,0.5
CSc1nnc(-c2ccc(S(=O)(=O)N3CCOCC3)cc2)n1CC1CCCO1 (stereo not drawn),17507*,-4.8,-10.9,-1.9,-6.4
C/C(N)=C(/C#N)C(=O)COC(=O)Cc1coc2cc(C)ccc12,4482,-1.7,-11.1,i,-1.9
CCOC(=O)C(C)Oc1ccc2c(CC)cc(=O)oc2c1C (stereo not drawn),2392,0.0,2.1,2.0,-0.6
O=C(Nc1ccn(Cc2c(F)c(F)cc(F)c2F)n1)c1ccc(COc2cc(Cl)ccc2Cl)o1,22103*,2.9,4.5,-0.2,-1.6
O=C(NC1CCOc2ccccc21)c1ccc(Cl)nc1 (stereo not drawn),6232,0.2,3.0,-0.4,3.7
COc1ccccc1CNC(=O)c1cnccn1,17158*,-2.7,-3.9,i,-5.8
c1ccc(Cc2nnc3sc(-c4cccs4)nn23)cc1,7931,0.9,7.4,i,3.4
COc1ccc(/C(O)=C2\C(=O)C(=O)N(CCN3CCOCC3)C2c2ccccc2OC)cc1 (stereo not drawn),2432,0.4,-0.3,3.4,1.1
O=C(Cc1c(C(=O)O)[nH]c2ccccc12)NCCN1CCN(c2ccccc2F)CC1,23477*,?,-3.9,-0.2,-0.5
Cc1cc(C)cc(OC(=O)CS(=O)c2ccc(C(F)(F)F)cc2[N+](=O)[O-])c1 (stereo not drawn),10026,-2.1,4.7,-0.2,-10.2
O=C(c1csc2ccccc12)N1CCN(c2ccc(Cl)c(Cl)c2)CC1,5800,-0.4,-1.2,-0.3,-1.2
COc1cccc(C(=O)N(CN2CCCC2=O)c2cccc(Cl)c2)c1OC,16669*,-1.0,-4.4,5.3,-3.2
COC(=O)[C@@H](Cc1c[nH]c2ccccc12)NC(=O)CCC(=O)c1ccc(F)cc1,3339,-2.9,-23.1,0.5,5.4
COC(=O)c1c(C)n(Cc2ccco2)c2ccc(O)cc12,24915*,-7.6,-9.1,-0.2,-1.9
CC(C)(C)C(=O)Nc1ccc(Oc2ccc3c(c2)C(=O)N(c2ccc(O)cc2)C3=O)cc1,?,?,?,-0.4,?
COc1ccccc1CC(=O)Nc1ccccc1O,20480*,7.8,13.7,-0.2,-5.7
SMILES,Bead autofluor,BoNT-A LC inh2,BoNT F protease,BH1578 lux ind,Anthrax LF inh2
COc1ccc(NC(=S)N2CCN(S(=O)(=O)c3ccccc3)CC2)cc1,5311,1.4,4.9,0.7,-1.9
CN(CC(=O)NCc1ccco1)S(=O)(=O)c1ccc2c(c1)n(C)c(=O)c(=O)n2C,24204*,-3.2,-2.9,-0.1,-2.5
COc1ccc(NC(=O)c2ccccc2C)c(OC)c1,16437*,-1.1,1.9,0.7,-2.2
COc1ccc(CNc2nc3nc(C)cc(C)n3n2)cc1,23427*,-2.7,-4.5,-0.1,0.0
CCOc1ccc(NC(=O)c2ccco2)cc1,24897*,?,-5.3,i,0.6
O=C(C1CCCN(c2ncccn2)C1)N1CCc2ccccc21 (stereo not drawn),17813*,-5.0,-7.6,-1.8,-4.4
COc1ccc(NC(=O)CN(C)S(=O)(=O)c2ccccc2)cc1,20336*,0.2,0.5,-0.2,-3.6
C#CCOc1ccc(/C=C2/C(=O)NN(c3ccc(F)cc3)C2=O)cc1OC,3941,0.0,-1.1,-0.6,4.2
COc1cc(NC(=O)c2ccc(F)cc2)ccc1NC(=O)c1cc2ccccc2o1,.,.,.,1.2,.
COc1ccc(OC)c(-c2cc(C(=O)Nc3cc(C)n(Cc4ccc(Cl)cc4)n3)no2)c1,23480*,-1.5,-3.1,-0.3,-7.4
C[C@@H]1CN([C@H](C)CO)C(=O)CCCn2nncc2CO[C@@H]1CN(C)C(=O)Nc1ccc2c(c1)OCO2,3016,-0.2,-4.2,-0.7,-6.8
CC(C)(C)C(=O)Nc1nnc(CSCc2ccccc2F)s1,19760*,1.1,0.8,i,-2.3
COc1ccc(S(=O)(=O)NCCSCc2ccccc2C)cc1Br,16146*,1.1,-0.3,i,-1.6
O=C(Oc1c(CN2CCOCC2)cc(Cl)c2cccnc12)c1ccc(F)cc1,22240*,1.6,0.1,i,-4.3
COc1ccccc1CNC(=O)C1CCN(C(=O)N(C)C)CC1,20518*,0.3,1.3,-0.4,-1.5
COc1ccc(-n2cnnc2SCC(=O)N(C)C2CCS(=O)(=O)C2)cc1 (stereo not drawn),23013*,-0.5,-2.8,-1.7,-2.5
O=C(COc1ccc(S(=O)(=O)N2CCCC2)cc1)Nc1ccc(F)cc1,3933,0.4,4.8,-0.5,-1.6
O=C(NCCO)c1ccc(-c2cnc3cccnn23)cc1,3672,-0.2,0.8,-0.5,1.8
CCCS(=O)(=O)N1CCN(C(=O)c2cccc(OC)c2)CC1,3563,-1.4,16.4,-3.4,-0.3
Nc1ccccc1C(=O)C[C@H](N)C(=O)O,5650,0.0,9.1,-0.2,-5.1
CC(C)c1ccc(OCC(=O)NC(Cc2c[nH]c3ccccc23)C(=O)O)cc1 (stereo not drawn),4598,0.2,-1.4,i,0.7
NS(=O)(=O)c1ccc(CCNC(=O)Nc2ccc(Cl)c(Cl)c2)cc1,16607*,-1.7,-5.2,-1.4,-8.5
O=C(O)COc1ccc(NC(=O)c2ccc3c(c2)C(=O)N(C2CCCCC2)C3=O)cc1,5361,1.5,-2.3,-0.2,0.4
Cc1cccn2cc(-c3ccc(S(=O)(=O)N4CCCCC4)cc3)nc12,4319,0.6,4.4,-1.2,0.6
COc1ccc(NC(=O)Cc2ccc(Cl)cc2)cc1NC(=O)c1ccco1,21196*,?,1.9,-1.3,-8.7
Cn1c(=O)n(C)c2cc(/C=C3/NC(=O)N(Cc4ccccc4)C3=O)ccc21,20142*,0.8,0.3,i,-6.6
CCCCCCOc1ccc(C(=O)O)cc1,4376,0.0,-0.4,-0.4,1.1
COC(=O)N/N=C/c1cc(C)n(-c2ccc(Br)cc2)c1C,4534,-2.3,?,i,30.8*
